Measured values: article PMC4336329 (PLoS ONE, 2015)
The whole screen tested about 310,000 compounds, of which about 14,000 (4.5%) showed an effect of 50% or more. Effects have a minus sign here. The full list was thinned out, with strong results kept by preference.

Each compound was assayed against human ether-à-go-go-related gene (hERG) potassium channel (human, UniProt Q12809) (assay: primary screen, population patch clamp on CHO cells stably expressing hERG; higher = less effect of the substance).
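Further: peak tail current of the secondary pulse compared with the same well before compound.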

Sequence of human ether-à-go-go-related gene (hERG) potassium channel (Q12809 whole entry, looked up): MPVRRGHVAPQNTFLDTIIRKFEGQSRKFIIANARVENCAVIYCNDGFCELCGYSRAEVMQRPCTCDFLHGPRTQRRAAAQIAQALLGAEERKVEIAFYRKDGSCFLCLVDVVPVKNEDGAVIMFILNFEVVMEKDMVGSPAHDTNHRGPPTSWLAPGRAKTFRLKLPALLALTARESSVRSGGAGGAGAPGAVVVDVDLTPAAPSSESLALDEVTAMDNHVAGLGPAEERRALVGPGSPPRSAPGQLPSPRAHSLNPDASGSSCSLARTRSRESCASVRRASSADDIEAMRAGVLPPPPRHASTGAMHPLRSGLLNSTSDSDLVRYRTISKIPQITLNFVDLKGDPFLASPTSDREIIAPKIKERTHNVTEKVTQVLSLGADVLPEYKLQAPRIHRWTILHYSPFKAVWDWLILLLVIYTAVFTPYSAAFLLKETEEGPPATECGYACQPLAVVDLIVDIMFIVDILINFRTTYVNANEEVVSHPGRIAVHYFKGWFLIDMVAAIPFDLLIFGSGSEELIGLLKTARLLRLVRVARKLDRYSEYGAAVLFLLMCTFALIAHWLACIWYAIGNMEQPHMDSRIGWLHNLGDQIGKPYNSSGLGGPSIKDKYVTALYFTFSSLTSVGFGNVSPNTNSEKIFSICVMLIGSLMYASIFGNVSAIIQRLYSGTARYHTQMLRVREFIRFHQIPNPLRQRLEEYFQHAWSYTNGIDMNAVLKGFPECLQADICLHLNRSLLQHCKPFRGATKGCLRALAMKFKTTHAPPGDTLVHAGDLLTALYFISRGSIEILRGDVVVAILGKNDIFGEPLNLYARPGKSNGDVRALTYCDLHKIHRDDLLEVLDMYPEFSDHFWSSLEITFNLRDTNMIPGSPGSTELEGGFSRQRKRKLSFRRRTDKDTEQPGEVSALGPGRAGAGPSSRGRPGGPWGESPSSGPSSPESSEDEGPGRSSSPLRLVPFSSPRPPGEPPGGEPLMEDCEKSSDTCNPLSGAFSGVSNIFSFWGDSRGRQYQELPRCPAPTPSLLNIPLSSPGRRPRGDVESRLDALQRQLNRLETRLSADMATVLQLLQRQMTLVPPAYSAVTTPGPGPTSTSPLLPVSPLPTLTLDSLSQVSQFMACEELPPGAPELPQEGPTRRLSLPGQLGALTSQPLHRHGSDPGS

Row | SMILES | hERG current change (%, negative = inhibition) at 10uM
1 | c1ccc(C2=Nn3c(nnc3-c3cccnc3)SC2)cc1 | -25.4%
2 | COC(=O)CSc1ccc2nnc(-c3ccc(F)cc3)n2n1 | -43.7%
3 | COc1ccc2c(c1OC)C(=O)OC2C1c2c(cc3c(c2OC)OCO3)CCN1C (stereo not drawn) | -1.42%
4 | COCCNc1nnnc2c1sc1nc(N3CCOCC3)c3c(c12)CC(C)(C)OC3 | -7.85%
5 | O=C(/C=C/c1ccc(F)cc1)Nc1cc(S(=O)(=O)N2CCOCC2)ccc1N1CCCC1 | -70.9%
6 | CC1=C(C(=O)OC(C)(C)C)C(c2cccs2)NC(=O)N1 (stereo not drawn) | -0.0788%
7 | O=C(CO/N=C/c1ccccc1OC(F)F)NCc1ccco1 | -5.06%
8 | CCOc1ccc(NC(=O)CN(C)C(=O)C2CCCC2)cc1OCC | 27.8%
9 | Cc1ccnc(SCc2cc(=O)c(OC(=O)c3ccc(S(=O)(=O)N(C)C)cc3)co2)n1 | -36.4%
10 | Cn1nc(C(=O)NC2CCCC2)c2ccccc2c1=O | 1.63%
11 | CS(=O)(=O)Nc1ccc(C(=O)NCc2ccccn2)cc1 | 0.863%
12 | CSC1=C(C#N)C(c2ccccc2Cl)C2=C(N1)c1ccccc1C2=O (stereo not drawn) | 6.44%
13 | CC1(C)C(=O)N(c2ccccc2)C(=O)c2ccccc21 | 9.68%
14 | O=C(NCCc1ccc(Cl)cc1)C1CCCN(c2ncnc3c2nc2n3CCCCC2)C1 (stereo not drawn) | -57.2%
15 | COc1ccc(O)c(CN2CCCC(N3CCN(c4ccc(F)cc4)CC3)C2)c1 (stereo not drawn) | -59.7%
16 | COc1ccc(-c2coc3cc(O)ccc3c2=O)cc1 | -5.05%
17 | NNC(=O)c1c(O)c2cccc3c2n(c1=O)CCC3 | 22.4%
18 | O=C(NCC(c1ccco1)N1CCc2ccccc2C1)c1ccc(F)cc1 (stereo not drawn) | -10.7%
19 | CCOc1cccc(-c2c(C(=O)N/N=C(\C)c3ccncc3)nnn2-c2nonc2N)c1 | -43.6%

Row | SMILES | hERG current change (%, negative = inhibition) at 10uM
20 | Cc1ccc(CNC(=O)CN2C(=O)COc3ccc(C)cc32)cc1 | -5.06%
21 | OCCN(CCO)CC(O)COc1ccc(Br)cc1 (stereo not drawn) | 3.82%
22 | CC(C(=O)N1CCCC1)N(C)CC(=O)Nc1cccc(F)c1 (stereo not drawn) | -0.435%
23 | COc1ccccc1CN1CC(C(=O)N2CCCCO2)CCC1=O (stereo not drawn) | -65.7%
24 | CC(C)CCNC(=O)NC(=O)CSc1nnc(-c2ccccc2Br)o1 | -5.73%
25 | Cc1nnc(NC(=O)CSc2nc3c(c(=O)n(C)c(=O)n3C)n2C(C)C)s1 | -0.769%
26 | COc1ccc(C(=O)N2CCC(C(=O)N3CCN(c4ccccc4)CC3)CC2)cc1 | -48.7%
27 | CCCc1ccc(-c2cc(C(=O)N3CCN(c4ccccn4)CC3)c3ccccc3n2)cc1 | 13.4%
28 | COc1ccc(C(=O)NCCNc2ccc([N+](=O)[O-])cc2)cc1 | -40.9%
29 | Cc1ccccc1-n1c(C)nc2sccc2c1=O | -2.18%
30 | Cc1ccc(-n2c3nc(=O)[nH]c(=O)c-3cc3cc([N+](=O)[O-])ccc32)cc1 | -57.6%
31 | O=C(O)CCS(=O)(=O)c1cc(Br)cc2c1N(C(=O)C1CC1)CC2 | 9.39%
32 | O=C(CSc1nc(-c2ccc(Cl)cc2)[nH]c(=O)n1)Nc1cccc(Cl)c1 | 22.3%
33 | COCCCNC(=O)CSc1ccc(Cl)cc1 | 2.32%
34 | O=C(CSc1nnc2c(n1)[nH]c1ccc(F)cc12)Nc1ccccc1F | 19.5%
35 | CC(=O)Nc1cccc(/C(C)=N/NC(=O)c2cc(-c3ccncc3)nc3ccccc23)c1 | -6.95%
36 | Cc1cc(C(=O)N/N=C/c2ccc(OC(=O)c3ccccc3Br)cc2)n[nH]1 | 3.23%
37 | CCn1ncc(Cl)c1C(=O)Nc1ccc2c(c1)CCC2 | 3.85%
38 | CCNC(=O)c1c(O)c2ccccc2[nH]c1=O | -62.5%

Row | SMILES | hERG current change (%, negative = inhibition) at 10uM
39 | Cc1ccc(NC2=NCC(=O)N2Cc2ccc3c(c2)OCO3)cc1 | -5.93%
40 | Nc1nc(Nc2ccccc2)nc(N2CCCC2)c1[N+](=O)[O-] | -34.5%
41 | O=C(COC(=O)c1ccc(S(=O)(=O)Nc2ccccc2)cc1)NCC1CCCO1 (stereo not drawn) | 1.33%
42 | Cc1c(CC(=O)NCCCCCC(=O)O)c(=O)oc2cc3c(cc12)CCC(C)(C)O3 | 9.83%
43 | CCOC(=O)c1c(NC(=O)c2ccc(Cl)cc2)csc1C | -0.689%
44 | COc1cc(/C=C/CO)cc(OC)c1OC/C=C(\C)CCC=C(C)C | 1.34%
45 | COc1ccccc1CN1CC(C(=O)N2CCN(c3ccc(F)cc3)CC2)CC1=O (stereo not drawn) | -43%
46 | Cc1ccc(S[C@@H](CCN2CC[C@H](NC(=O)OCc3ccccc3)CCC2=O)c2ccccc2)cc1 | -26.1%
47 | CCN(C(=O)COc1ccccc1[N+](=O)[O-])C1CCS(=O)(=O)C1 (stereo not drawn) | 0.104%
48 | O=c1c2ccccc2oc2ccc(NCCCn3ccnc3)cc12 | 9.83%
49 | CCOC(=O)N1CCc2c(sc(NC(=O)CCS(=O)(=O)c3ccccc3)c2C(N)=O)C1 | -10.8%
50 | CCN(CC)CCN1C(=O)c2ccccc2NC1c1ccc(Br)cc1 (stereo not drawn) | -85.7%
51 | CCN(CC)CCCNC(=O)C1CCC(CNS(=O)(=O)c2c(C)cc(C)cc2C)CC1 (stereo not drawn) | -13.5%
52 | CCN(CC)CCNC(=O)c1cc2c(-c3cccc(OC)c3)nn(C)c2s1 | -31.8%
53 | O=C(O)C(=O)O.O=[N+]([O-])c1ccc(OCCN2CCCCCC2)cc1 | -86.1%
54 | COc1ccc(Cl)cc1C(=O)OCC(=O)NCCNC(=O)COC(=O)c1cc(Cl)ccc1OC | -71.6%
55 | CN1CCN(c2ccc(NC(=O)c3ccco3)cc2Cl)CC1 | -16.8%
56 | O=C(CN1CCCCC1)NNc1nc(-c2ccccc2)c2cc(Br)ccc2n1 | -55.4%
57 | O=c1c2[nH]c3ccccc3c2ncn1CCN1CCCCC1 | -45.6%
